RVFV N-RNA FP: inhibitors of RVFV nucleoprotein–RNA binding, primary screen, biochemical, fluorescence polarization. RVFV N-RNA binding; active compounds read low. % bound, % (test concentration not listed). 20,000 compounds, 0.1% hits. AID 651828, 2012; in the data active = % bound below about 75%
Target sequence (P21700 whole entry, looked up): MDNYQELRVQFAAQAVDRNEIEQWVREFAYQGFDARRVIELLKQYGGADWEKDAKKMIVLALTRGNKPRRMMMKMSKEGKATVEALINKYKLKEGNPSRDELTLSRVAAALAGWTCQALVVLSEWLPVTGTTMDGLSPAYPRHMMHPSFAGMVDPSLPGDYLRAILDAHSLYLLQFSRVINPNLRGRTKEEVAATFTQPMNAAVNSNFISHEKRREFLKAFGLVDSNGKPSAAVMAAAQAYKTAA
Starred values were filed as active, the others as inactive; ! = not active in a repeat. The entries come from a sample that favours hits as a whole.

SMILES	RVFV N-RNA FP
COc1ccc(S(=O)(=O)N(CC(N)=O)Cc2ccccc2)cc1OC	100
CC1(C)Cn2c(nnc2-c2ccccc2)S1	92
C=CCN=Cc1c(O)[nH]c2ccccc12	94
CNC(=O)N(C1=NCCS1)c1ccccc1	97
Cn1nnc(-c2ccc(C(=O)O)cc2)n1	98
Clc1ccc(-c2csc(N3CCN(c4ccccc4)CC3)n2)cc1	89
CCc1ccccc1NC(=O)C1CC(=O)N(C2CCCCC2)C1 (stereo not given)	94
CC(=O)Nc1ccc(C(F)(F)F)cc1N	96
Cc1nc(C)c(-c2ccn(C(=O)Nc3c(-c4c(Cl)cccc4Cl)noc3C)n2)s1	92
O=C(O)C1Cc2[nH]cnc2C(c2ccc(F)cc2)N1 (stereo not given)	98
S=c1nc[nH]c2c1nnn2Cc1ccc(Cl)cc1	97
Cc1onc(-c2ccccc2)c1C(=O)N=S(C)(C)=O	99
CCOc1ccc2c(c1)s/c(=N/C(=O)Nc1ccc(OC)cc1)n2C	100
CCc1cc2c(=O)c(-c3ccc4c(c3)OCCO4)c(C)oc2cc1O	99
CCN1CCN(C(=O)N2c3ccccc3Sc3ccccc32)CC1	85
COC(=O)C1=C(C)NC(=S)NC1/C=C/c1ccccc1 (stereo not given)	96
O=C1/C(=C/c2ccccc2)Oc2c1ccc(O)c2CN1CCOCC1	53*
Cc1cc2cc(OCc3ccccc3)ccc2n1C	100
Cc1ncoc1C(=O)Nc1ccc(C(C)C)cc1	92
CCOc1ccc(C(=O)N2C(C)CCCC2C)cc1OCC (stereo not given)	105
CC1CCN(Cc2c(F)cccc2F)CC1	99
O=C(CCCN1CCC2(CC1)C(=O)NCN2c1ccccc1)c1ccc(F)cc1	56*!
CCN(CC)CCNC(=O)c1c(C)[nH]c(/C=C2\C(=O)Nc3ccc(Cl)cc32)c1C	109
COc1ccccc1-n1c(SC)nc2ccccc2c1=O	87
Cc1ccccc1-n1c(N)cc(=O)[nH]c1=S	81
SMILES	RVFV N-RNA FP
COc1ccc(O)cc1	99
O=C(CSC1CCCCC1)NCc1ccccc1	84
CCOc1ccc2nc(SCC(=O)NC3CC3)sc2c1	90
OCCN=Cc1[nH]c2ccccc2c1O	55*
O=C(c1cccs1)N1CCN(c2ccccn2)CC1	93
C[C@]12CC[C@@H]3c4ccc(OS(=O)(=O)O)cc4CC[C@H]3[C@@H]1CCC2=O	92
CS(=O)(=O)N(CC(=O)Nc1cccc(F)c1)c1cccc(F)c1	97
O=C1/C(=C/c2ccccc2)Oc2c1ccc(O)c2CN1CCCC1	106
c1ccc(CCc2nc(-c3ccccc3)no2)cc1	89
O=C(CN1CCOCC1)N/N=C/c1ccccc1	97
c1ccc(-c2cnc(-c3ccccc3)cn2)cc1	98
Cc1cnn(CCCNC(=S)Nc2ccc(S(N)(=O)=O)cc2)c1	112
CNC(=O)c1cc(S(=O)(=O)N2CCCC2)ccc1Cl	106
O=C1Nc2ccccc2C(=O)C1(N1CCOCC1)N1CCOCC1	95
CC1CCCN(S(=O)(=O)c2ccc(/C(O)=C(\C#N)c3nc4ccccc4n3C)cc2)C1 (stereo not given)	96
OC1CSc2nc3ccccc3n21 (stereo not given)	87
Cc1cc(NC(=O)/C=C\c2ccc3c(c2)OCO3)nc2c1c(=O)oc1ccccc12	104
NC(CO)C(=O)NNCc1ccc(O)c(O)c1O (stereo not given)	85
Cc1nnsc1C(=O)n1nccc1-c1cnn(-c2ccccc2)c1C	100
Cc1ccccc1-n1c(Cn2c(=O)sc3ccccc32)n[nH]c1=S	93
COc1ccc(N2CCN(CCN)CC2)cc1	87
CCOC(=O)N1CCN(CN2C(=S)SC3=NC(=O)CCCN32)CC1	96
O=C(CCNc1ccc(Cc2ccncc2)cc1)c1ccco1	97
CCOC(=O)c1c(C)[nH]c(/C=C2\C(=O)Nc3ccccc32)c1C	12*
CN(C)S(=O)(=O)c1ccc(N2CCOCC2)nc1	92
SMILES	RVFV N-RNA FP
CC1=C(C(N)=O)C(c2ccccc2F)NC(=O)N1 (stereo not given)	89
COc1ccc2c(c1)O/C(=C\c1cccc(OC(=O)N3CCOCC3)c1)C2=O	97
C=CCc1cccc(/C=C(/C#N)C(N)=O)c1O	94
OCc1cc(C(O)CNCCCCCCOCCCCc2ccccc2)ccc1O (stereo not given)	96
O=C(O/N=C1/CCCc2occc21)c1ccccc1	88
CCN(C(=O)c1cnc2ccc(C)cn2c1=O)c1ccccc1	94
COc1ccc(NC(=O)c2oc3ccccc3c2NC(=O)C2CCCCC2)cc1OC	101
O=C1CCc2ccc(OCCCCN3CCN(c4cccc(Cl)c4Cl)CC3)cc2N1	97
Cc1ccc(SCC(=O)NC2CCCCC2C)cc1 (stereo not given)	100
COc1cc(NC(=O)COc2ccccc2F)cc(OC)c1OC	104
O=S(=O)(c1ccc(NC(=S)N2CCCC2)cc1)N1CCCCC1	97
Cc1ccc(C=C2C(=O)OC(C)(C(C)(C)C)OC2=O)o1 (stereo not given)	111
Cc1ccc(CNC(=S)N2CCOCC2)cc1	92
O=C(CNC1Cc2ccccc2C1)Nc1ccccc1N1CCOCC1	95
OCC(O)CN=Cc1c(O)[nH]c2ccccc12 (stereo not given)	92
COc1ccc(C2=CC(=O)C=CC2=O)cc1	52*
FC(F)(F)c1nc2ccccc2nc1Cl	84
Cc1c(C)c(C)c(CN2CCCC2)c(C)c1C	93
CCCC12CN3CC(CCC)(CN(C1)C(=O)c1ccccc1C3=O)C2=O	94
NC(=O)c1ccccc1Sc1ccccc1C(N)=O	93
O=C1Nc2ccccc2/C1=C\c1c(Cl)[nH]c2ccccc12	103

From PubChem BioAssay
